Results taken from publication PMC7819943, “Rice protein-binding microarrays: a tool to detect cis-acting elements near promoter regions in rice”.
Whole data set: some 39,000 sequences, median “fluorescence intensity (a.u.)” near 4,300, cut for the highest 2% near 39,000. The entries come from a sample that favours the highest values as a whole.

Target: T1, OsSMF1 (Oryza sativa, UniProt Q6ZLB0 1-436)
T1 sequence: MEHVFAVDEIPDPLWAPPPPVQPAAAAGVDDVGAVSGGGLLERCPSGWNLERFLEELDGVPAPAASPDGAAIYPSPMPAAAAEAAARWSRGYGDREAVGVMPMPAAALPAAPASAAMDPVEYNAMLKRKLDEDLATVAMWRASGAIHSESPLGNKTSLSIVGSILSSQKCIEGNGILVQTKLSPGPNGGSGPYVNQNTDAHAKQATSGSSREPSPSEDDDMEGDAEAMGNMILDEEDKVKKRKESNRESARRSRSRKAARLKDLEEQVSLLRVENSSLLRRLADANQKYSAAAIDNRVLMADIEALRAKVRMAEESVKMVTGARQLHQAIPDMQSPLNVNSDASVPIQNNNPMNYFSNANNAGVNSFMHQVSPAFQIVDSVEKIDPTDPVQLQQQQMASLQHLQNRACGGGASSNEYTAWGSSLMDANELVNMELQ
Experiment: protein-binding microarray (RPBM); PBS, 2% BSA, 51.3 ng/ul salmon testes DNA, 50 uM zinc acetate, 200 nM TF, 25 C, 1 h; high values mean tight binding
Conditions: protein: recombinant; tags: N-terminal polyhistidine and DsRed monomer fusion (pET32a); chain copies: 2; label: CyDye5-dUTP incorporated in the synthesized complementary strand; 3' TTTTT single-stranded linker to array surface; dsDNA, one strand shown
Procedure, shortened: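 An Axon 4000B scanner gave the binding signal as per-feature fluorescence intensity in arbitrary units. This followed washing of a custom Agilent array that had been incubated for 1 h at 25 °C with 200 nM protein in PBS, 2% BSA, salmon testes DNA and 50 µM zinc acetate. The proteins were transcription factors fused at the N-terminus to polyhistidine and DsRed, expressed in E. coli BL21-CodonPlus and purified on Ni–NTA.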

First: CGCTCCTCGCCGCCTTGAACCTCACAGCGAAACCTGATCACGGAGTCACCTAGTGCAG
Second: GATCCCGGGCCCGGCCCACTGGCCCAGTCAACTAATCCTCCGGAGTCACCTAGTGCAG
The binding signal of the first is lower: 3270 fluorescence intensity (a.u.) for the first, 53100 fluorescence intensity (a.u.) for the second.

Compared with “GCCACCCTCAGCCACTGGCCATCCGTGGGCCCCACCATCCCGGAGTCACCTAGTGCAG”, “GCCCACATCCATCCCGTCACCCGCCCACTCGCCGTCGCACCGGAGTCACCTAGTGCAG” is lower in binding signal: 22500 fluorescence intensity (a.u.) for the first, 3490 fluorescence intensity (a.u.) for the second.

First: CCACCTAACACTAATCAACCAGTCAACCACCACATCTTCCCGGAGTCACCTAGTGCAG
Second: CACTCCCATTCCCATCCTCCACATCCCGCGCCATCGACCTCGGAGTCACCTAGTGCAG
The binding signal of the first is higher: 3820 fluorescence intensity (a.u.) for the first, 3400 fluorescence intensity (a.u.) for the second.

Compared with “TGGGGCCCACATCCCGCACCACTCGGATTCGGATTTCCTCCGGAGTCACCTAGTGCAG”, “CTGCTCCACGCATTCACCAACGCTCCCTGCGATGTTTTAGCGGAGTCACCTAGTGCAG” is lower in binding signal: 52200 fluorescence intensity (a.u.) for the first, 4260 fluorescence intensity (a.u.) for the second.

First: CATCCATCCGGTCAAAGCAGCCGGCCACGTGGCGTGTCCCCGGAGTCACCTAGTGCAG
Second: ACAGGCGAGGGTGGAACCCCGCGTGGCGAGAGCGTTGCGGCGGAGTCACCTAGTGCAG
The binding signal of the first is higher: 28100 fluorescence intensity (a.u.) for the first, 4270 fluorescence intensity (a.u.) for the second.

Going from “CTTTTCCCCGACTAAACACACCCATACTGTCAAAAGGTAACGGAGTCACCTAGTGCAG” to “TGTAAACATCCCATACTGGCTCTTACGCAAAACTTTCACCCGGAGTCACCTAGTGCAG”, the binding signal rises from 26800 fluorescence intensity (a.u.) to 54100 fluorescence intensity (a.u.).

Going from “TCTTCAAACTTCCAACTTTTCCATCACATCAAAACTTTCCCGGAGTCACCTAGTGCAG” to “ATAATCTTCAGAGATCTCCTTGCCTGAAGTGTCTTATGTTCGGAGTCACCTAGTGCAG”, the binding signal rises from 3340 fluorescence intensity (a.u.) to 42500 fluorescence intensity (a.u.).

Compared with “CCGCCTTGCGTGGCTGAACTTCTTCTGATGGTCCCCGCCTCGGAGTCACCTAGTGCAG”, “GCAATCTTTGCCTTGGTCCTCTTGAAGTCTTTGGCGGTATCGGAGTCACCTAGTGCAG” is higher in binding signal: 3290 fluorescence intensity (a.u.) for the first, 27700 fluorescence intensity (a.u.) for the second.

First: TAGTTCTGAAGTCTGAAATCCTTGCGGTCCTTCACCGCCTCGGAGTCACCTAGTGCAG
Second: CCGGATCTTCAGCAGAGTCGTGTCACCTGTTTTGATCGTTCGGAGTCACCTAGTGCAG
The binding signal of the first is higher: 55000 fluorescence intensity (a.u.) for the first, 3890 fluorescence intensity (a.u.) for the second.

Going from “TATGTTCATTTCCTTATTTGCCTCTCGTCATGTCTCTTGACGGAGTCACCTAGTGCAG” to “CTCACTGGTATGCTCACCACCACTTTAAGACTGTGTTTGTCGGAGTCACCTAGTGCAG”, the binding signal rises from 3420 fluorescence intensity (a.u.) to 3730 fluorescence intensity (a.u.).

First: TGGCCATCGCCTACGGTGAGCAGTCATCGTCGTCCATCCGCGGAGTCACCTAGTGCAG
Second: TAGTCCTCCTTGGCTACGGTGTCATAGATCGAGGCCTCCGCGGAGTCACCTAGTGCAG
The binding signal of the first is lower: 4090 fluorescence intensity (a.u.) for the first, 50200 fluorescence intensity (a.u.) for the second.

Going from “AGAGGCGAAATCGCGGCTACGGAGGCGGCGGCGGTGGCGGCGGAGTCACCTAGTGCAG” to “TGAAAATTTGTACACGTAAGTAATAGATGGTACCAATAGACGGAGTCACCTAGTGCAG”, the binding signal rises from 3390 fluorescence intensity (a.u.) to 5890 fluorescence intensity (a.u.).

Going from “CGAACGAGAATTCATGGAATCCAAGAAAAGAGACACGTGTCGGAGTCACCTAGTGCAG” to “CGTGTCATTGTCCAAAATGTCAAAGAAATATGGAACCGGACGGAGTCACCTAGTGCAG”, the binding signal rises from 5610 fluorescence intensity (a.u.) to 15200 fluorescence intensity (a.u.).

Compared with “AGAAGACGATCTCCTGAGACAAATTGCCAAAATTAAAGAACGGAGTCACCTAGTGCAG”, “TGTCACGAAAATCTTAATATTCATTTGGAGAAAAGAACGGCGGAGTCACCTAGTGCAG” is higher in binding signal: 4830 fluorescence intensity (a.u.) for the first, 49000 fluorescence intensity (a.u.) for the second.

First: AAGAGAAAATTCAAGAAATATCATTACCAAAGTCCAAGAACGGAGTCACCTAGTGCAG
Second: GAGAATTCTCCACGAAAAGAGGAGAACGAACCACATCAAACGGAGTCACCTAGTGCAG
The binding signal of the first is higher: 52800 fluorescence intensity (a.u.) for the first, 3380 fluorescence intensity (a.u.) for the second.

Going from “GCACATCTTCCTTAATTGCCAAAAGAGTAAATTTCACGAACGGAGTCACCTAGTGCAG” to “TTTCAAAATATTCAGTTTGAGAATATGTAAATCTTATGGGCGGAGTCACCTAGTGCAG”, the binding signal falls from 43300 fluorescence intensity (a.u.) to 20100 fluorescence intensity (a.u.).

Compared with “GAGTTTAATTAATTAATTTCTTAAAATTGATGTCATCACACGGAGTCACCTAGTGCAG”, “GATACGCGGCGGCTGAGTCAGCGTGGGACCCACGTGGGCCCGGAGTCACCTAGTGCAG” is higher in binding signal: 3140 fluorescence intensity (a.u.) for the first, 13000 fluorescence intensity (a.u.) for the second.

First: GCCATCCTCACGCACACGCCACGTGCTCGACGAAATGCCGCGGAGTCACCTAGTGCAG
Second: AGCTCAGCTCTCTCTGCTCTGCTCTTTGCTCGATAACGACCGGAGTCACCTAGTGCAG
The binding signal of the first is lower: 4190 fluorescence intensity (a.u.) for the first, 33600 fluorescence intensity (a.u.) for the second.

First: AAGGTTTGGAACATTCTGTTACCTATGAATACTGCACAGGCGGAGTCACCTAGTGCAG
Second: AAGAGCGTTTAAACAAGCTGTGGAGTCAGCAGATAGATTACGGAGTCACCTAGTGCAG
The binding signal of the first is higher: 11700 fluorescence intensity (a.u.) for the first, 3940 fluorescence intensity (a.u.) for the second.

Going from “GCATCGCCATCGCCGCGTGGTGGCGCACCATTCGCGTCACCGGAGTCACCTAGTGCAG” to “GGAGGAGTGGTCGCCGGGGATCATCGCGCGGCGTCACCGGCGGAGTCACCTAGTGCAG”, the binding signal falls from 5300 fluorescence intensity (a.u.) to 3570 fluorescence intensity (a.u.).

First: GGCTCGCAGAAAGGCGGACGACAAGGGCTCAGCAGGGTCACGGAGTCACCTAGTGCAG
Second: GGAGGCGGCGGCGACGAGGAGGGGCGTGGGCGGCGGCGGCCGGAGTCACCTAGTGCAG
The binding signal of the first is higher: 39500 fluorescence intensity (a.u.) for the first, 3660 fluorescence intensity (a.u.) for the second.
